SMILES strings stand for the structures. Several values for one entry are separate records, joined by “and”; a condition that tells them apart may be missing. Identical values can stand only once. Activity calls are given as the source filed them. The calls were made as follows: active = hit-call score of the fitted dose curve at least 0.9, where 1 is the maximum; inactive = score below 0.9.

Read-out in the assay: Transforming growth factor beta 1 (TGFb1), TGFB1 (gene 7040)
The assay is described as follows: BSK_BE3C_TGFb1: BioMAP Diversity Plus: BE3C Assay for Transforming growth factor beta 1 (TGFb1) Biomarker Activity (AID 2283036). The conditions noted are these: primary human bronchial epithelial cells; actives raise or lower the signal. The method, then:
BSK_BE3C is a cell-based, multiplexed-readout assay that uses bronchial epithelial cell, a human lung primary cell, with measurements taken at 24 hours after chemical dosing in a 96-well plate.BSK_BE3C_TGFb1 is an assay component measured in the BSK_BE3C assay. It measures TGF-b1 antibody related to regulation of gene expression using ELISA technology.Data from the assay component BSK_BE3C_TGFb1 was analyzed into 1 assay endpoint. This assay endpoint, BSK_BE3C_TGFb1, was analyzed with bidirectional fitting relative to DMSO as the negative control and baseline of activity. Using a type of binding reporter, gain or loss-of-signal activity can be used to understand changes in the signaling as they relate to the gene TGFB1. Furthermore, this assay endpoint can be referred to as a primary readout, because this assay has produced multiple assay endpoints where this one serves a signaling function. To generalize the intended target to other relatable targets, this assay endpoint is annotated to the growth factor intended target family, where the subfamily is transforming growth factor beta.
The levels of cell surface (or secreted, indicated by the prefix "s") biomarker endpoints were measured by ELISA. Overt cytotoxicity to cells in confluent adherent cultures (all systems other than the BT system) was assessed by measuring total protein levels using sulforhodamine B (SRB) staining in parallel cultures at the time of biomarker measurements, indicated as SRB endpoints. For proliferation assays for adherent cell types, individual cell types are cultured at sub-confluence and relative cell numbers quantified by SRB staining at time points optimized for each system (48 h: 3C and CASM3C systems; 72 h: BT and HDF3CGF systems; 96 h: SAg system). SRB was performed by staining cells with 0.1% SRB after fixation with 10% TCA and reading wells at 560 nm.Viability and proliferation of PBMC (T cells) was quantified by Alamar Blue reduction for the SAg and BT systems. For PBMC viability (referred to as PBMC Cytotoxicity within the assay endpoint names), cells were plated (75,000/well in a 96-well plate) and then chemical samples added for 1 h before addition of activators, SEB and TSST-1 (20 ng/mL final concentration each). Cells were incubated for 90 h. Then, Alamar Blue (20 uL/well) (Invitrogen, Cat DAL1100) was added for 6 h, and the plates were read with a fluorescence microplate reader at 546/580 nm (excitation/emission). For PBMC proliferation, cells were plated and activated as above but incubated for only 16 h prior to addition of Alamar Blue. Plates were read after 6 h.
As to `CC(=O)CCC=C(C)CCC=C(C)C`, the result was inactive.

As usually defined, the AC50 is the midpoint of the concentration-response curve, whichever way the signal moves. `CCCCCCCCCC(=O)OCC`: the AC50 was 20 µM (active).

Take `OCCN1CCOCC1`: the outcome was inactive.

`CCOC(=O)C=Cc1ccccc1`: the result was inactive.

On to `CC(=O)OC(C)(C)C1CC=C(C)CC1` (stereo unspecified), for which the result was inactive.

As for `CC1=CC(C)C(C=O)C(C)C1` (stereo unspecified) (tested in a mixture with another compound), the result was inactive.

As for `CC(=O)OCC=C(C)CCC=C(C)CCC=C(C)C`, the result was inactive.

Take `CCCCOCCOCCO`: the result was inactive.

As for `O=S1(=O)CC(Cl)(Cl)C(Cl)(Cl)C1`, the half-maximal activity concentration (AC50) is 0.582 µM (active).

For the compound `CC(C)(C)c1cccc(O)c1`, the outcome was inactive.

Take `CCOC(=O)CCCCCCCCC(=O)OCC`: the result was inactive.

For the compound `c1ccc2c(c1)-c1ccc3ccc4cccc5cc-2c1c3c45`, the outcome was inactive.

For the compound `CC(C)Cc1ccc(C(C)C(=O)O)cc1` (stereo unspecified), the result was inactive.

For the compound `CC/C(=C(\c1ccccc1)c1ccc(OCCN(C)C)cc1)c1ccccc1`, the AC50 is 9.23 µM (active) and 20 µM (active).

With `CC1(C)[C@H](C=C(Cl)Cl)[C@H]1C(=O)OCc1cccc(Oc2ccccc2)c1`, the outcome was inactive.

For `COC(=O)c1ccc(C(=O)OC)cc1`, the outcome was inactive.

Regarding `O=C(c1ccc(OCCN2CCCCC2)cc1)c1c(-c2ccc(O)cc2)sc2cc(O)ccc12`, the AC50 is 31.9 µM (active).

With `CCCCCCCCCCCCS`, the result was inactive.

For the compound `C[C@]12CC[C@@H]3c4ccc(O)cc4CC[C@H]3[C@@H]1CC[C@@H]2O`, the result was inactive.

`NC(=O)c1c(Cl)cccc1Cl`: the outcome was inactive.

For the compound `C=CC(=O)OCC(CO)(COC(=O)C=C)COC(=O)C=C`, the AC50 was 1.4 µM (active).

Regarding `CCCCCCCC1CCCC1=O` (stereo unspecified), the AC50 is 36.6 µM (active).

For `C#C[C@]1(O)CC[C@H]2[C@@H]3CCc4cc(O)ccc4[C@H]3CC[C@@]21C`, the result was inactive.

Turning to `c1ccc(Sc2ccccc2)cc1`, the AC50 was 20 µM (active).

As to `COc1ccccc1NC(=O)CC(C)=O`, the outcome was inactive.

Take `C=C(C)C(N)=O`: the result was inactive.

With `CC=CC(=O)C1=C(C)C=CCC1(C)C`, the outcome was inactive.

Turning to `Nc1ccc(N)c([N+](=O)[O-])c1`, the outcome was inactive.

Turning to `C=C1CC/C=C(\C)CC[C@@H]2[C@@H]1CC2(C)C`, the result was inactive.

For `CCC(=O)OCC=Cc1ccccc1`, the result was inactive.

`O=C1OC2(c3ccc(O)cc3Oc3cc(O)ccc32)c2ccccc21`: the outcome was inactive.

Source of the values: PubChem BioAssay (EPA / NIEHS).
